Columns and labels:
Experiment in all cases: DAPPL (digital affinity profiling via proximity ligation, sequencing); 10 mM Tris-HCl pH 7.5, 50 mM NaCl, 1 mM DTT, 4% glycerol, room temperature, 30 min; GST-TFs on glutathione beads, 16-mer random dsDNA library, 0.1% formaldehyde crosslink after washing; high values mean tight binding
Settings in all cases: protein: recombinant; tags: N-terminal GST; dsDNA, one strand shown
ELK1 = biological target: T1, ELK1 (Homo sapiens, UniProt P19419 1-428)
T1 sequence: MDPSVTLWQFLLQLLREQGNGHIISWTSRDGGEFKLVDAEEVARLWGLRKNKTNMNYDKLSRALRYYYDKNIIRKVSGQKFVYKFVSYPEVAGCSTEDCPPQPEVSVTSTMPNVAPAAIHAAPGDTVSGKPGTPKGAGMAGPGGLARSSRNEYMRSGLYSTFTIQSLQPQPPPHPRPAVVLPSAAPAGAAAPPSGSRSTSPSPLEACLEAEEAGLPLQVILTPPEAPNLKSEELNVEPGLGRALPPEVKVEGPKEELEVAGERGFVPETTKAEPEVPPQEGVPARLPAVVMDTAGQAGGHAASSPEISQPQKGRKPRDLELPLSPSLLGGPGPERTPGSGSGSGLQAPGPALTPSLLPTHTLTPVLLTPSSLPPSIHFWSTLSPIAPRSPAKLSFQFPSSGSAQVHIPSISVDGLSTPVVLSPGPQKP
Summary of the method: (§1)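 Yeast served to express human transcription factors as GST fusions, which were then captured on glutathione beads and labelled with DNA barcodes. Pooled with a tag-only sample, they were incubated with 200 nmole of a 16-mer random double-stranded DNA library for 30 min at room temperature in Tris/NaCl/DTT/glycerol buffer, washed, crosslinked with 0.1% formaldehyde, ligated by proximity, amplified by PCR and sequenced. Dividing each hexamer's read frequency for a factor by its frequency for the tag-only sample gives the binding signal.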

GABPA = biological target: T2, GABPA (Homo sapiens, UniProt Q06546 1-454)
T2 sequence: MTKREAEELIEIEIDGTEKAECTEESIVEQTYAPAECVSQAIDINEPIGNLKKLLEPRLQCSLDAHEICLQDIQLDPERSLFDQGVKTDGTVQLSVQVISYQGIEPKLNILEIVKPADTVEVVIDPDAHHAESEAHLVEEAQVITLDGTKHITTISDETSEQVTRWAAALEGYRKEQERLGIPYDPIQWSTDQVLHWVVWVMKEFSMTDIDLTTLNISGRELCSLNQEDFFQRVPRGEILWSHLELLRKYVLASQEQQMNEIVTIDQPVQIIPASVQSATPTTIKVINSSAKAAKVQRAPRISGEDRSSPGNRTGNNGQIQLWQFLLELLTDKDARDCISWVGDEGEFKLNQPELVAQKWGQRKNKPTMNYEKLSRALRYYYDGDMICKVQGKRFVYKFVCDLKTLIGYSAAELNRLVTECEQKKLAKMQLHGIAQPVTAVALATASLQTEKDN
Summary of the method: as §1

ERG = biological target: T3, ERG (Homo sapiens, UniProt P11308 1-479)
T3 sequence: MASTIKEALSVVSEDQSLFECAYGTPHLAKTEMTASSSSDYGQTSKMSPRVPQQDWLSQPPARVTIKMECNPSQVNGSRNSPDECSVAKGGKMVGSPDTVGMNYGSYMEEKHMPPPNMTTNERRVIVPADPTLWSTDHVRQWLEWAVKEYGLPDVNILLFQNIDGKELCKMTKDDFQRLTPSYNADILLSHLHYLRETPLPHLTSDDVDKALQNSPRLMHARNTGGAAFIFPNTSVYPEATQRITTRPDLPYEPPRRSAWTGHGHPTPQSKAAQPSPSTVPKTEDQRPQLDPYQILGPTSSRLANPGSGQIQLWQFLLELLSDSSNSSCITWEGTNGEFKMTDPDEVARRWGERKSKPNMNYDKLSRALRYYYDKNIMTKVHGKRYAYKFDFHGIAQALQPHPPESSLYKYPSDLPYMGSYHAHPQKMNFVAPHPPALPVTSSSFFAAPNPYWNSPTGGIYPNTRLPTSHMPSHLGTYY
Summary of the method: as §1

ELF1 = ELF1 (Homo sapiens, UniProt P32519 1-619)
Sequence of ELF1 (P32519 whole entry): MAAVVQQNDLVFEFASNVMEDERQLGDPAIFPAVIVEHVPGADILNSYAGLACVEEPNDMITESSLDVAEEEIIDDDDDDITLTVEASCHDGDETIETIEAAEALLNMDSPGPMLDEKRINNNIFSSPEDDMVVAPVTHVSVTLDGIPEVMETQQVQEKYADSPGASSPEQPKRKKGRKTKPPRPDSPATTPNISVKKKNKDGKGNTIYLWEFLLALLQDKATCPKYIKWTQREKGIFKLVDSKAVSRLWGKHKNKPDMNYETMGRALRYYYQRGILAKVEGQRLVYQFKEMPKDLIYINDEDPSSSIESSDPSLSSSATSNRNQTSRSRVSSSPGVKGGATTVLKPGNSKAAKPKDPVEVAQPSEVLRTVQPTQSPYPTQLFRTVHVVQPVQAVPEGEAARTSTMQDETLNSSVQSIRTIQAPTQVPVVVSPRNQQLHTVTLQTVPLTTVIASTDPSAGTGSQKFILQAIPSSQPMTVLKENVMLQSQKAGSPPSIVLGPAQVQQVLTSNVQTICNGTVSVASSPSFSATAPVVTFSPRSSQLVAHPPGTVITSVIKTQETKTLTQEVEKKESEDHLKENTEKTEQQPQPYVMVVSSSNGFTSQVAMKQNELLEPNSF
Summary of the method: as §1

EHF = biological target: T4, EHF (Homo sapiens, UniProt Q9NZC4 1-300)
T4 sequence: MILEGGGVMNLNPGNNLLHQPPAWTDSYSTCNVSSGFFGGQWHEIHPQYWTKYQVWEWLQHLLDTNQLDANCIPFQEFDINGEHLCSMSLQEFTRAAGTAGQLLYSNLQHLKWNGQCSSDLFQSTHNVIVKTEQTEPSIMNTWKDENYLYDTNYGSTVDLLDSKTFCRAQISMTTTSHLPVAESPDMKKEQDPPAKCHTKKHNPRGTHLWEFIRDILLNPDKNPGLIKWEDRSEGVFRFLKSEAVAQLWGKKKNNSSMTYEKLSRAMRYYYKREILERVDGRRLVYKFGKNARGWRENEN
Summary of the method: as §1

SPIB = SPIB (Homo sapiens, UniProt Q01892 1-262)
Sequence of SPIB (Q01892 whole entry): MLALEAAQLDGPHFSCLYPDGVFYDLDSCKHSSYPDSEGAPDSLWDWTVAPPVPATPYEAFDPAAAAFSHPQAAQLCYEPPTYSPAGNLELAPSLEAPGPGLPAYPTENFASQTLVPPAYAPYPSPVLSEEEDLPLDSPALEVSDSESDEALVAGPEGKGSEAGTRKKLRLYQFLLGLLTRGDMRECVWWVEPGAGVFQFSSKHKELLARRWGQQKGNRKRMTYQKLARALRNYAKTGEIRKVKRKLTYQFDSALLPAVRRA
Summary of the method: as §1

FEV = biological target: T5, FEV (Homo sapiens, UniProt Q99581 1-238)
T5 sequence: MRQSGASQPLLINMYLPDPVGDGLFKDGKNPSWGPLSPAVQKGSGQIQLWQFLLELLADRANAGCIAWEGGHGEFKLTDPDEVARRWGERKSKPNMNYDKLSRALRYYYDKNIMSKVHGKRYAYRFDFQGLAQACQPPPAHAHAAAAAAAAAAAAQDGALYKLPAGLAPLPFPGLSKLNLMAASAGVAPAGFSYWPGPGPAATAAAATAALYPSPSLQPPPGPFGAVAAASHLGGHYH
Summary of the method: as §1

ETV5 = ETV5 (Homo sapiens, UniProt P41161 1-510)
Sequence of ETV5 (P41161 whole entry): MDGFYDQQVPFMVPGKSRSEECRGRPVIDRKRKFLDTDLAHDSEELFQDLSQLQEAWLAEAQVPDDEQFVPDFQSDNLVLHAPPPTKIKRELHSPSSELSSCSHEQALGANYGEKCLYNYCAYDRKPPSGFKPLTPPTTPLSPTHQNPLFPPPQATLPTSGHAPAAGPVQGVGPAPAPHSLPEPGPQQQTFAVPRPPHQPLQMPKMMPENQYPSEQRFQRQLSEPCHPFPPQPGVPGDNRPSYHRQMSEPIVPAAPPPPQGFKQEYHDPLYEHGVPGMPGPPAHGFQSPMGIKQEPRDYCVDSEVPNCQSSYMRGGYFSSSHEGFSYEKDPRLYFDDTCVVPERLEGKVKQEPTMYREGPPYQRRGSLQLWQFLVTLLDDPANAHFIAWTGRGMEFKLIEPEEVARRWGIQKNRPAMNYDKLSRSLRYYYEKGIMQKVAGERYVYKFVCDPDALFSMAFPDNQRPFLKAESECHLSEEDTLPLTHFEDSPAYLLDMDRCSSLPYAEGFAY
Summary of the method: as §1

ELF4 = ELF4 (Homo sapiens, UniProt Q99607 1-663)
Sequence of ELF4 (Q99607 whole entry): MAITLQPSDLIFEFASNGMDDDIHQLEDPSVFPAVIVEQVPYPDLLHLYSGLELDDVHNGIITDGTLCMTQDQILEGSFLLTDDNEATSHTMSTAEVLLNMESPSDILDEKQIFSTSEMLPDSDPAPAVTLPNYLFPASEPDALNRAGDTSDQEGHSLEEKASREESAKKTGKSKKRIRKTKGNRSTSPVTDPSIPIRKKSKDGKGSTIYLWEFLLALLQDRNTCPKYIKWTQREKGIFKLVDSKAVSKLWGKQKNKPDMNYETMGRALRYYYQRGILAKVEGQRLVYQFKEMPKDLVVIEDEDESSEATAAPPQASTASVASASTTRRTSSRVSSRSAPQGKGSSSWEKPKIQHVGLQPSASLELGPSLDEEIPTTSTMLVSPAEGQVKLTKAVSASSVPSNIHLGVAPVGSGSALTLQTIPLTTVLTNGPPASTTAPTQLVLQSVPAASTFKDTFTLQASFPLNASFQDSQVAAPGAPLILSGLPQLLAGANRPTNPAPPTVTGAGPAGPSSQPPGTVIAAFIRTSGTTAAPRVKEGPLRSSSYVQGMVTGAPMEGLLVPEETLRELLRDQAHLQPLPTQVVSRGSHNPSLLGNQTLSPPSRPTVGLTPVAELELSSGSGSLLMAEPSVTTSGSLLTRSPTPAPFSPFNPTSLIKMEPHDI
Summary of the method: as §1

ELK4 = biological target: T6, ELK4 (Homo sapiens, UniProt P28324-2 1-405)
T6 sequence: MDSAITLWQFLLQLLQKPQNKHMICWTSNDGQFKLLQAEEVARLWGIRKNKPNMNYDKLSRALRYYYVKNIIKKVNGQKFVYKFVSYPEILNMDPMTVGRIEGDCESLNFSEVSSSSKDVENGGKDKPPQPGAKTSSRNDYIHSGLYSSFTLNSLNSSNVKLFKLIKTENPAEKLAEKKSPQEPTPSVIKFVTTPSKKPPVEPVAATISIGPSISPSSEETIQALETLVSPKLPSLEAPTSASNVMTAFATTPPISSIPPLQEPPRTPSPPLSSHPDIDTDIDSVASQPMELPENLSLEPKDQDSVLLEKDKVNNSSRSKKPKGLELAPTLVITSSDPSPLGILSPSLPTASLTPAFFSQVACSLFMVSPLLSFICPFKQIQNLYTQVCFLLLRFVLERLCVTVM
Summary of the method: as §1

ETV2 = biological target: T7, ETV2 (Homo sapiens, UniProt O00321 1-342)
T7 sequence: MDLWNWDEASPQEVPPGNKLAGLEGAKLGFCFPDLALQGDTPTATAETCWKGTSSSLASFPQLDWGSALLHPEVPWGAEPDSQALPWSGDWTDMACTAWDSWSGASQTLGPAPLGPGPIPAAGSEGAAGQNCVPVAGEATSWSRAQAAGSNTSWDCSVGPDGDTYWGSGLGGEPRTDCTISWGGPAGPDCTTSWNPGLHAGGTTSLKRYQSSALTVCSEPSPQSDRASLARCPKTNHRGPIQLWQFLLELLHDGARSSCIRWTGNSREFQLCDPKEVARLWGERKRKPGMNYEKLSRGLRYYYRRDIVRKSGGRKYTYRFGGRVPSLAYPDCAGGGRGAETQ
Summary of the method: as §1

ELF3 = biological target: T8, ELF3 (Homo sapiens, UniProt P78545 1-371)
T8 sequence: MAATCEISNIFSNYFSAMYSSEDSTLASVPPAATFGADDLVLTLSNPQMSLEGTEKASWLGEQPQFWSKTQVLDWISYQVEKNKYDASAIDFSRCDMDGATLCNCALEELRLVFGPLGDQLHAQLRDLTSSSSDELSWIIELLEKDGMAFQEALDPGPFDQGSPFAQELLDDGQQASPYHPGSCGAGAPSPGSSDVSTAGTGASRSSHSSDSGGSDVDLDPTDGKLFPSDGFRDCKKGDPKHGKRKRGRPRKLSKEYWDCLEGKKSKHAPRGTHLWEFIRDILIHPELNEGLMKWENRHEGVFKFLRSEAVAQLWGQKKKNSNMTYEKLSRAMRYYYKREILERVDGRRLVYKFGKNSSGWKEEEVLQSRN
Summary of the method: as §1

ETV1 = ETV1 (Homo sapiens, UniProt P50549 1-477)
Sequence of ETV1 (P50549 whole entry): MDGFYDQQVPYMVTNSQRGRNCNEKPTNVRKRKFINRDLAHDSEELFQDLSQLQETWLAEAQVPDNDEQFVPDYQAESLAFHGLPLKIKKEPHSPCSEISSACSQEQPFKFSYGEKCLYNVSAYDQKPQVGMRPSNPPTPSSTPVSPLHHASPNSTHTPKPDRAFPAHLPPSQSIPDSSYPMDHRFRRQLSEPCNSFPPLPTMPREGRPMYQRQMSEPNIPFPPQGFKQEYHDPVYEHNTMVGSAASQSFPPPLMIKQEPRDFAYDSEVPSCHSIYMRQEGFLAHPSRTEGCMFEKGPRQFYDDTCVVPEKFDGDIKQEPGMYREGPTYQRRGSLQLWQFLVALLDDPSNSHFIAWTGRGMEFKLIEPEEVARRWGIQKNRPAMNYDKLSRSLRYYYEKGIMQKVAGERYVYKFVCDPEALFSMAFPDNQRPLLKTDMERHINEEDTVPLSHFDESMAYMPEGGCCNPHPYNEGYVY
Summary of the method: as §1

ETV3L = biological target: T9, ETV3L (Homo sapiens, UniProt Q6ZN32 1-361)
T9 sequence: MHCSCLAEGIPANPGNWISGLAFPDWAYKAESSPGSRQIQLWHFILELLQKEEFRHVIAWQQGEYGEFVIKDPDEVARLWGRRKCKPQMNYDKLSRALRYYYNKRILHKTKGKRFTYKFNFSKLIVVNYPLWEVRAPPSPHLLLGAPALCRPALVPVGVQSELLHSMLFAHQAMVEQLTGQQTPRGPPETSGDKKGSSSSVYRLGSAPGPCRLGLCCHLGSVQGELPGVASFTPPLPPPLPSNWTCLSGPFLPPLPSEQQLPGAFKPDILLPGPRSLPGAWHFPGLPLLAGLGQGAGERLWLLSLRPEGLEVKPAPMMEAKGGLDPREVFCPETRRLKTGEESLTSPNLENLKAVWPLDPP
Summary of the method: as §1

ETS2 = biological target: T10, ETS2 (Homo sapiens, UniProt P15036 1-469)
T10 sequence: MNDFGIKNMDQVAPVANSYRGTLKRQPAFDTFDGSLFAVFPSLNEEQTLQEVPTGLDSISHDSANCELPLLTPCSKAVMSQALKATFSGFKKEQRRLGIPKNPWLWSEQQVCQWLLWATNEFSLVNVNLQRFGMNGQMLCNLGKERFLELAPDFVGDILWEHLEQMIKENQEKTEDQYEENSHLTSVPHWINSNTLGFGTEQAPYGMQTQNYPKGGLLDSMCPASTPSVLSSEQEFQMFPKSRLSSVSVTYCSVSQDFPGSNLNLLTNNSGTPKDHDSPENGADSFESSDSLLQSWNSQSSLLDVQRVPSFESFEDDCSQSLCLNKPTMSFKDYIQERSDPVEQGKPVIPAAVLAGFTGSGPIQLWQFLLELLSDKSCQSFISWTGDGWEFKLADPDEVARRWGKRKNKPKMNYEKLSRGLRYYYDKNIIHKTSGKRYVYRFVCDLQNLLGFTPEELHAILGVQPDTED
Summary of the method: as §1

SPDEF = biological target: T11, SPDEF (Homo sapiens, UniProt O95238 1-335)
T11 sequence: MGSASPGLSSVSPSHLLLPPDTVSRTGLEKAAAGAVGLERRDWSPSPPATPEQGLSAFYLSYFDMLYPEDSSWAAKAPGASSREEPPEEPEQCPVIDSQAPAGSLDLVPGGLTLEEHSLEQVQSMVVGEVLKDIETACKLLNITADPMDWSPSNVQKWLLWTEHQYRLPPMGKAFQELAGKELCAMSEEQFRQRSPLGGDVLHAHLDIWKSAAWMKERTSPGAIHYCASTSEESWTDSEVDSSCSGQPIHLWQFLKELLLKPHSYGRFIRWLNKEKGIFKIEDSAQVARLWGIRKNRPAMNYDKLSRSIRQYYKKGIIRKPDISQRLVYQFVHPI
Summary of the method: as §1

ETV3 = biological target: T12, ETV3 (Homo sapiens, UniProt P41162-2 1-143)
T12 sequence: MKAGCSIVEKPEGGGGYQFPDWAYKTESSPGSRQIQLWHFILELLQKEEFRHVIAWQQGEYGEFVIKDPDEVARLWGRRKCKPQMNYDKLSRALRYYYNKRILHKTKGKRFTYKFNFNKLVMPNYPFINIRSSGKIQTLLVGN
Summary of the method: as §1

ETV6 = ETV6 (Homo sapiens, UniProt P41212 1-452)
Sequence of ETV6 (P41212 whole entry): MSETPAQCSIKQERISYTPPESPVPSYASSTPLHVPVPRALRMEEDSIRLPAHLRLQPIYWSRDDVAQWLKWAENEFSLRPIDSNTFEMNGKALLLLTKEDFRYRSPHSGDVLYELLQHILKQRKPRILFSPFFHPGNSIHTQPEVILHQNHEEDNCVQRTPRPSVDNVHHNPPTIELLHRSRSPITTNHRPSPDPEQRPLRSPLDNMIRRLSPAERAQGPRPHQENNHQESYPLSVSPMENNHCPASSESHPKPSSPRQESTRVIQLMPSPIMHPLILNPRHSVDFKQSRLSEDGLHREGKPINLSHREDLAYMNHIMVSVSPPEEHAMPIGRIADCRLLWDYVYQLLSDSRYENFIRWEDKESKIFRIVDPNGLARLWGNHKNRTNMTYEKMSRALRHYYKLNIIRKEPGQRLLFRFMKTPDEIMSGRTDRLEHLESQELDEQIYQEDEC
Summary of the method: as §1

With ACACGC the binding signal (ELK1) was 1.06 fold enrichment (6-mer frequency, TF over GST control), the binding signal (GABPA) was 1.13 fold enrichment (6-mer frequency, TF over GST control) and the binding signal (ERG) was 1.15 fold enrichment (6-mer frequency, TF over GST control). For the same sequence, the binding signal (ELF1) was 1.17 fold enrichment (6-mer frequency, TF over GST control), the binding signal (EHF) was 1.08 fold enrichment (6-mer frequency, TF over GST control) and the binding signal (SPIB) was 1.1 fold enrichment (6-mer frequency, TF over GST control). The binding signal (FEV) was 1.09 fold enrichment (6-mer frequency, TF over GST control), the binding signal (ETV5) was 1.1 fold enrichment (6-mer frequency, TF over GST control) and the binding signal (ELF4) was 1.15 fold enrichment (6-mer frequency, TF over GST control). For the same sequence, the binding signal (ELK4) was 1.26 fold enrichment (6-mer frequency, TF over GST control), the binding signal (ETV2) was 1.19 fold enrichment (6-mer frequency, TF over GST control) and the binding signal (ELF3) was 1.11 fold enrichment (6-mer frequency, TF over GST control). The binding signal (ETV1) was 1.11 fold enrichment (6-mer frequency, TF over GST control), the binding signal (ETV3L) was 1.07 fold enrichment (6-mer frequency, TF over GST control) and the binding signal (ETS2) was 1.05 fold enrichment (6-mer frequency, TF over GST control). For the same sequence, the binding signal (SPDEF) was 1.08 fold enrichment (6-mer frequency, TF over GST control), the binding signal (ETV3) was 1.13 fold enrichment (6-mer frequency, TF over GST control) and the binding signal (ETV6) was 1.13 fold enrichment (6-mer frequency, TF over GST control).

From article PMC7862700, “An all-to-all approach to the identification of sequence-specific readers for epigenetic DNA modifications on cytosine”
